Five molecules from PubChem BioAssay can be followed below.

Assay [1] in a line: Wnt pathway potentiators raising nuclear beta-catenin – imaging, WNT3A-conditioned medium, mouse C2C12, NPC library, primary screen (AID 1117326; in the data active = nuclear beta-catenin stimulation mostly above about 4.2%, no sharp cut-off; inactive = mostly below about 10%). The settings on record: stronger effect = higher value.
The nature of assay [2]: stimulators of insulin release from INS-1E, primary screen, cell-based, 5 mM glucose, NPC library (AID 1117329;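 active = compound raises insulin release from rat beta cells at 5 mM glucose, no numeric limit stated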). The settings on record: rat INS-1E insulin secretion, at 10 µM, stronger effect = higher value.
Assay [3] is described as follows: growth inhibition of GSK3B-pretreated HCT116 cells – cell-based, CellTiter-Glo, 0.2 to 20 µM (AID 1117336;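 active = compounds lowering colon cancer cell viability after pretreatment blocking the GSK3B kinase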). The settings on record: HCT116 viability after GSK3B inhibitor, at 20 µM, stronger effect = higher value. A general note: ATP-based viability assays read luminescence as a measure of living cells.
Assay [4] is described as follows: inhibition of endothelial tube formation, primary screen, imaging, VEGF stimulated, CD31 staining, tube area, NPC library (AID 1117340;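 active = compound that reduces growth-factor-driven endothelial tube area in a mixed cell culture, no cutoff stated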). The settings on record: VEGF-stimulated ADSC/ECFC co-culture, at 10 µM, stronger effect = higher value.
Assay [5] in a line: GLP1 release stimulators, primary, NCI-H716, NPC library (AID 1117341;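 active = compound raises GLP1 secretion from the human gut endocrine cells, with no numeric limit stated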). The settings on record: NCI-H716 cells, at 10 µM, stronger effect = higher value.
A short description of assay [6]: HCT116 colon cancer cell growth inhibition, primary screen, CellTiter-Glo luminescence, NPC library (AID 1117342;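 active = compounds that lower survival of HCT116 colon cancer cells in the luminescence readout, no numeric limit stated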). The settings on record: at 20 µM (top of the series).
Assay [7] in a line: reduced SW480 viability measured with CellTiter-Glo, NPC library, primary (AID 1117343;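 active = compounds that lower viability of the colon cancer cells in the luminescence readout, with no numeric limit stated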). The settings on record: CellTiter-Glo luminescence; at 20 µM (top of the series) unless noted.
Assay [8] is described as follows: NPC library primary testing for decreased DLD-1 cell viability via CellTiter-Glo (AID 1117346;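 active = compounds that lower survival of DLD-1 colon cancer cells in the luminescence readout, no cutoff given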). The settings on record: DLD-1 viability, CellTiter-Glo luminescence; at 20 µM (top of the series).
Assay [9] can be described thus: viability loss in pontine glioma line – cell-based, SU-DIPG-XXV, MIPE5.0, CellTiter-Glo, qHTS, dose response (AID 1347065; cut-off not given, nearly all actives have AC50 up to about 26 µM;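 note: cells exposed to compound for 48 hours before ATP readout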). The settings on record: CellTiter-Glo ATP luminescence.
Assay [10] in a line: JHH-DIPG-1 glioma cell viability, MIPE5.0 library, CellTiter-Glo luminescence, qHTS (AID 1347067; cut-off not given, nearly all actives have AC50 up to about 26 µM;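 note: cells exposed to compound for 48 hours before readout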). The settings on record: JHH-DIPG-1 glioma viability, CellTiter-Glo ATP luminescence.
Assay [11] in a line: growth inhibition of DIPG cells – cell-based, MIPE5.0 library, qHTS (AID 1347068; cut-off not given, nearly all actives have IC50 up to about 30 µM). The settings on record: SU-DIPG-XXV viability. A general note: In qHTS, concentration-response curves come from the screen itself.
Assay [12] can be described thus: viability loss in pontine glioma line – cell-based, SU-DIPG-IV, MIPE4.0, CellTiter-Glo, qHTS, dose response (AID 1347063; cut-off not given, nearly all actives have AC50 up to about 30 µM;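 note: compound exposure lasted 48 hours before the viability readout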). The settings on record: CellTiter-Glo ATP luminescence.
Assay [13] in a line: viability loss with induced miR-34 in A549 – imaging, A549 dox-inducible miR-34, nuclei and caspase counts, primary screen (AID 1347080). The settings on record: A549 miR-34 inducible, Hoechst nuclei count, 48 h.
A short description of assay [14]: MELAS cybrid and Rieske KO viability enhancers – cell-based, MELAS cybrids, Rieske KO mouse fibroblasts, CellTiter-Glo, primary screen (AID 1508586;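 active = mean z-score across replicates of 1.96 or higher in either the MELAS or the Rieske mutant cell line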;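 note: z relative to plate mean and SD of compound and empty wells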). The settings on record: low glucose.
A short description of assay [15]: galactose survival enhancers in mitochondrial complex I cybrids – cell-based, galactose medium, ATP luminescence, primary screen (AID 1645843;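 active = z-score of at least 1.8 in each of two replicates, scored against plate mean and spread of sample wells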;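 note: positive z means more ATP and so rescue of galactose-driven cybrid death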). The settings on record: complex I mutant cybrid cells, 72 h, stronger effect = higher value.
Assay [16] can be described thus: P. berghei load reduction in hepatocytes – cell-based, HepG2, luciferase luminescence, HepG2 viability, primary screen (AID 624349; in the data active = parasite load remaining mostly below about 12%, no sharp cut-off; inactive = mostly above about 10%;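 note: 100% = mean of DMSO negative control wells on the same plate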). The settings on record: P. berghei liver stage in HepG2, luciferase luminescence, concentration not given here; parasite load remaining: stronger effect = lower value; viability: measured here: HepG2 viability without parasites.
Assay [17] can be described thus: viability loss in pontine glioma line – cell-based, JHH-DIPG-1, MIPE4.0, CellTiter-Glo, qHTS, dose response (AID 1347062; cut-off not given, nearly all actives have AC50 up to about 27 µM). The settings on record: JHH-DIPG-1 viability, CellTiter-Glo ATP luminescence.
Assay [18] can be described thus: growth inhibition of DIPG cells – cell-based, MIPE4.0 library, CellTiter-Glo luminescence, qHTS (AID 1347066; cut-off not given, nearly all actives have AC50 up to about 30 µM;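 note: cells exposed to compound for 48 hours before readout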). The settings on record: SU-DIPG-VI viability, CellTiter-Glo ATP luminescence.
The mark [19] stands for this setting: stronger effect = lower value, cell number ratio, induced over uninduced.
The mark [20] stands for this setting: measured here: relative caspase fold change +Dox/-Dox.
Setting [21] is: measured here: total cells with miR-34 induction, stronger effect = lower value.
Setting [22] is: measured here: total cells without miR-34 induction.
The mark [23] stands for this setting: MELAS cybrid survival, CellTiter-Glo 48 h, stronger effect = higher value.
The mark [24] stands for this setting: Rieske KO mouse fibroblast survival, CellTiter-Glo 72 h.

Values joined by “and” are separate entries in the source; they are usually repeats but may differ in a detail not shown here. Identical values can stand only once. Inconclusive results are not listed. Active and inactive are the calls of the source.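 Rule for the calls, unless noted: active = compounds whose cell count with miR-34 switched on is under 0.7 times the count with it off; inactive = the rest.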

One may read the viability as a read-out of living cells in per cent, often relative to untreated cells. A word on the AC50: it is the concentration at which the activity in the assay is half-maximal.

On to `Clc1cccc(C(c2ccc3nc[nH]c3c2)n2ccnc2)c1` (stereo unspecified), for which the nuclear beta-catenin stimulation was 0.3% (inactive) in [1] (at 10 µM) and -0.6% in [1] (stimulation, at 2 µM). Moreover, the insulin secretion stimulation in assay [2] was 1.6% (inactive). The viability decrease in assay [3] was 11.8% (inactive). Further, the tube area decrease in assay [4] is 19.4% (inactive). In addition, the GLP1 secretion stimulation in assay [5] was 0.1% (inactive). Moreover, the inhibition of viability in assay [6] is 43.2% (inactive). In addition, the viability decrease (inhibition) in assay [7] is 44.6% (inactive); in assay [8] it was 33.5% (inactive). In addition, the call in [9], in assay [10] and in assay [11] was inactive.
Regarding `COc1cc(C(C)=O)ccc1OCCCN1CCC(c2noc3cc(F)ccc23)CC1`, the nuclear beta-catenin stimulation in assay [1] (at 10 µM) is 1.5% (inactive); in assay [1] (stimulation, at 2 µM), 0.5%. Besides, the insulin secretion stimulation in assay [2] is 3.8% (inactive). Further, the viability decrease in assay [3] is 66.1% (active). In addition, the tube area decrease in assay [4] was 16.7% (inactive). The GLP1 secretion stimulation in [5] was 6.5% (inactive). For the same molecule, in assay [6], the inhibition of viability was 80.7% (active). In addition, the viability decrease (inhibition) is 100% (active) in assay [7] and 33.5% (inactive) in assay [8]. Further, the molecule was called inactive in assay [12]. For the same molecule, the fold change was 0.893 (inactive) and 0.919 (inactive) in assay [13] (setting [19]); 0.354 and 0.917 in assay [13] (setting [20]). Besides, the cell count was 6850 and 7430 in assay [13] (setting [21]); 7670 and 8090 in assay [13] (setting [22]). Moreover, the z-score in assay [14] (setting [23]) was -0.601 (inactive) and -0.433 (inactive); in [14] (setting [24]) it was 0.999 and 0.549; in assay [15] it was -1.19 (inactive).
As to `CCC(C)(C)c1ccc(CC(C)CN2C[C@@H](C)O[C@@H](C)C2)cc1` (stereo partly specified), the parasite load remaining in assay [16] is 32.9% (inactive). The viability in assay [16] stood at 99%. For the same molecule, the nuclear beta-catenin stimulation is 0.2% (inactive) in [1] (at 10 µM) and 0.5% in assay [1] (stimulation, at 2 µM). For the same molecule, the insulin secretion stimulation in [2] is -2.9% (inactive). The viability decrease in [3] was 23.9% (inactive). Also, the tube area decrease in [4] was -0.6% (inactive). Further, the GLP1 secretion stimulation in [5] is 11.9% (inactive). Also, the inhibition of viability in [6] is 10.2% (inactive). In addition, the viability decrease (inhibition) was 83.9% (active) in [7] and 55.5% (active) in assay [8]. Besides, the molecule was classed as inactive in assay [17]. The fold change in [13] (setting [19]) was 0.818 (inactive) and 0.902 (inactive); in assay [13] (setting [20]), 0.996 and 1.18. Besides, the cell count in [13] (setting [21]) was 6710 and 9820; in assay [13] (setting [22]), 8200 and 10900. The z-score in assay [14] (setting [23]) was -0.995 (inactive) and -0.921 (inactive); in assay [14] (setting [24]), -0.654 and -0.53; in assay [15] it was -1.82 (inactive).
As for `O=C(O)c1c(Cl)c(Cl)c(Cl)c(Cl)c1-c1c2cc(I)c(=O)c(I)c-2oc2c(I)c(O)c(I)cc12`, the nuclear beta-catenin stimulation was -2.4% (inactive) in assay [1] (at 10 µM) and -0.6% in [1] (stimulation, at 2 µM). Moreover, the insulin secretion stimulation in assay [2] was -1.2% (inactive). Further, the viability decrease in assay [3] was 96.7% (active). Also, in [4], the tube area decrease is 23.9% (inactive). In addition, the GLP1 secretion stimulation in [5] is -4.3% (inactive). In addition, the inhibition of viability in assay [6] is 91.6% (active). The viability decrease (inhibition) was 90.7% (active) in assay [7] and 73.4% (active) in [8]. Also, the half-maximal activity concentration (AC50) was 3.32 µM (active) in assay [9] and 8.33 µM (active) in assay [10].
Take `Cc1c(C)c2c(c(C)c1O)CCC(C)(COc1ccc(CC3SC(=O)NC3=O)cc1)O2` (stereo unspecified): the parasite load remaining in [16] is 65.9% (inactive) and 36.4% (inactive). Also, the viability in assay [16] is 207% and 95%. Moreover, the nuclear beta-catenin stimulation in [1] (at 10 µM) is 1.2% (inactive); in assay [1] (stimulation, at 2 µM) it was 10.4%. In [2], the insulin secretion stimulation is 1.4% (inactive). The viability decrease in assay [3] is 88.4% (active). Further, the tube area decrease in [4] was 99.4% (active). Besides, the GLP1 secretion stimulation in [5] is 11.9% (inactive). For the same molecule, the inhibition of viability in [6] is 55.4% (active). Also, the viability decrease (inhibition) in assay [7] is 110% (active); in [8] it was 101% (active). Besides, the call in assay [17], in assay [18], in assay [10] and in assay [11] was inactive. In addition, the fold change in assay [13] (setting [19]) was 1.09 (inactive) and 0.933 (inactive) and 0.824 (inactive); in assay [13] (setting [20]) it was 0.891 and 4.13 and 1.35. Besides, the cell count was 6090 and 11900 and 7450 in [13] (setting [21]); 5600 and 12700 and 9040 in assay [13] (setting [22]). Also, the z-score was -0.456 (inactive) and 0.16 (inactive) in assay [14] (setting [23]); 0.0968 and -0.894 in assay [14] (setting [24]); 0.175 (inactive) in assay [15].
